Reference: PubChem BioAssay (EPA / NIEHS)
Results filed as inconclusive are left out. Active and inactive are the calls of the source. How the source made its calls: active means hit-call score of the fitted dose curve at least 0.9, where 1 is the maximum; inconclusive means response in the unintended direction; inactive means score below 0.9.

target: Cellular tumor antigen p53 (Homo sapiens) (UniProt P04637); assay: TOX21_p53_BLA_p5_ratio: Tox21 HCT-116 p53 Agonism Beta-lactamase Assay, Ratio, Phase 5 (AID 2283599)
Text: TOX21_p53_BLA_p5 is a cell-based, single-readout assay that uses HCT116, a human intestinal cell line, […] in a 1536-well plate.TOX21_p53_BLA_p5_ratio is an assay readout measuring reporter gene via receptor activity and designed using inducible reporter (beta lactamase induction) detected with GAL4 b-lactamase reporter gene. The signal is derived from the ratio of cleaved (ch2) to uncleaved (ch1) reporter gene substrate used as the measure of target activity.Data from the assay component TOX21_p53_BLA_p5_ratio was analyzed into 1 assay endpoint. This assay endpoint, TOX21_p53_BLA_p5_ratio, was analyzed in the positive analysis fitting direction relative to DMSO as the negative control and baseline of activity. Using a type of inducible reporter, gain-of-signal activity can be used to understand changes in the reporter gene as they relate to the gene TP53. Furthermore, this assay endpoint can be referred to as a primary readout, because this assay has produced multiple assay endpoints and this ratio serves a reporter gene function to understand target activity. To generalize the intended target to other relatable targets, this assay endpoint is annotated to the DNA binding intended target family, where the subfamily is tumor suppressor.
Thawing Method: Place 14 mL of pre-warmed thaw medium into a 15 mL of conical tub. Remove the vial of cells to be thawed from liquid nitrogen and thaw rapidly by placing at 37C in a water bath with gentle agitation for 1-2 minutes. Decontaminate the vial by wiping with 70% ethanol before opening in a biological safety cabinet. Transfer the vial contents drop-wise into 14 mL of thaw medium in a sterile 15-mL conical tub. Centrifuge cells at 900 rpm for 4 minutes and resuspend in thaw medium. Transfer contents to the T75 tissue culture flask containing Thaw Medium and place flask in a humidified 37C/5% CO2 incubator. Switch to growth medium at first passage.Propagation Method: Aspirate medium, rinse once in DPBS, add 0.25% Trypsin/EDTA and swirl to coat the cell evenly. Add an equal volume of Growth Medium to inactivate Trypsin after 2-3 minutes incubation at 37C. Centrifuge cells at 900 rpm for 4 minutes and resuspend in growth medium. Cell should be passage or fed at least twice a week.Assay Protocol: Harvest cells from culture in growth medium and resuspend in assay medium. 2.2 Dispense 4000 cells/5 uL/well into 1536-well black/clear bottom plates using a Multidrop dispenser. After the cells were incubated at 37C for 5 hours, 23 nL of compounds dissolved in DMSO were transferred to the assay plate by a PinTool resulting in a 217-fold dilution. Incubate the plates for 16 hours at 37C, 5% CO2. Add 1 uL of 6X LiveBLAzer FRET B/G (CCF4-AM) Substrate Mixture to each well using a BioRAPTR dispenser and incubate the plates at room temperature for 2 hours. Measure fluorescence intensity at 460 and 530 nm emission and 405 nm excitation by an Envision detector. Data is expressed as the ratio of 460nm/530nm emissions. Add 4 uL of Cell-titer Glo to each well using BioRAPTR and incubate the plates at room temperature for 2 hours. Measure fluorescence intensity by a VewLux plate reader.

Cellular tumor antigen p53 (Homo sapiens), sequence (P04637 whole entry, looked up, the tested form may be a part): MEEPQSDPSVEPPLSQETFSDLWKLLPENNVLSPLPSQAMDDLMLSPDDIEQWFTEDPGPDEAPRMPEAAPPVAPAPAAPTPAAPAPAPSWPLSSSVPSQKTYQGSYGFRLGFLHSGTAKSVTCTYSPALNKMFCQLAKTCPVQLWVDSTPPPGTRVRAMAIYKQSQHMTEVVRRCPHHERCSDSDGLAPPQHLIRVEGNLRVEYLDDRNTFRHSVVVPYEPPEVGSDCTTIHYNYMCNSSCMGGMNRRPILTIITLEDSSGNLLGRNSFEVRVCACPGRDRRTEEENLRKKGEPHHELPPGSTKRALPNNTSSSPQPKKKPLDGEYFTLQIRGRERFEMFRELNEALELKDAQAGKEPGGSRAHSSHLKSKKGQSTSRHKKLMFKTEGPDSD

| Structure (SMILES) | outcome |
| --- | --- |
| C=CC(=O)OCCOCCOCCOCCOC(=O)C=C | inactive |
| CN1CCN(c2c(F)cc3c(=O)c(C(=O)O)cn4c3c2SCC4)CC1 | inactive |
| CS(=O)(=O)CCNCc1ccc(-c2ccc3ncnc(Nc4ccc(OCc5cccc(F)c5)c(Cl)c4)c3c2)o1 | inactive |
| O=P(O)(O)OP(=O)(O)OP(=O)(O)O | inactive |
| CC1(C)CO[C@@H](CC(=O)O)CN1 | inactive |
| CC(C)NCC(O)COc1ccccc1-n1cccc1 (stereo not given) | inactive |
| Cc1cnc(C)c(C)n1 | inactive |
| COc1ccc(CCC(=O)c2c(O)cc(O[C@@H]3O[C@H](CO)[C@@H](O)[C@H](O)[C@H]3O[C@@H]3O[C@@H](C)[C@H](O)[C@@H](O)[C@H]3O)cc2O)cc1O | inactive |
| O=C(C(=O)c1ccc(Br)cc1)c1ccc(Br)cc1 | inactive |
| C=CC[N+]1([C@H]2C[C@H]3[C@@H]4CC[C@H]5C[C@H](O)[C@@H](N6CCOCC6)C[C@]5(C)[C@H]4CC[C@]3(C)[C@H]2OC(C)=O)CCCC1 | inactive |
| CCCCCC/C=C/C(=O)OC | inactive |
| CN1CCN(c2cc3c(cc2F)c(=O)c(C(=O)O)cn3-c2ccc(F)cc2)CC1 | inactive |
| CN1CCCN(C(c2ccccc2)c2ccc(Cl)cc2)CC1 (stereo not given) | inactive |
| CC(=O)Nc1cccc(N)c1 | inactive |
| Nc1cc(C(=O)O)c(O)c(S(=O)(=O)O)c1 | inactive |
| NC(=O)N1c2ccccc2CC(=O)c2ccccc21 | inactive |
| Nc1cccc2c(=O)[nH][nH]c(=O)c12 | inactive |
| CC1=NN(c2ccc(C(=O)O)cc2)C(=O)C1 | inactive |
| O[C@@H]1CO[C@H]2[C@@H]1OC[C@@H]2O | inactive |
| CCc1c(C)[nH]c2c1C(=O)C(CN1CCOCC1)CC2 (stereo not given) | inactive |

| Structure (SMILES) | outcome |
| --- | --- |
| O=C1NC(=O)[C@H]2[C@@H]1[C@@H]1C=C[C@H]2C1 | inactive |
| CNC(=O)[C@H](Cc1c[nH]c2ccccc12)NC(=O)[C@@H](CC(=O)NO)CC(C)C | inactive |
| CC(=O)O[C@H]1CC[C@@]2(C)C(=CC[C@@H]3[C@@H]2CC[C@]2(C)C(c4cccnc4)=CC[C@@H]32)C1 | inactive |
| CC[C@@H](N)CO | inactive |
| Oc1ccc(C2CNCCc3c2cc(O)c(O)c3Cl)cc1 (stereo not given) | inactive |
| c1ccc2cnncc2c1 | inactive |
| NC(=O)c1ccccc1[N+](=O)[O-] | inactive |
| CC(=O)CC(=O)Nc1ccc(S(=O)(=O)O)cc1 | inactive |
| C=COCCCCO | inactive |
| ClCCl | inactive |
| CC(C)C[C@@H](N)C(=O)O | inactive |
| c1cc2c3c(c1)ccc1cccc(c13)C2 | inactive |
| COc1ccc(C2(C#N)CCC(C(=O)O)CC2)cc1OC1CCCC1 (stereo not given) | inactive |
| c1ccc2nccnc2c1 | inactive |
| Cc1nc(-c2ccc(Cl)cc2)oc1COC(C)(C)C(=O)O | inactive |
| FC(F)(F)c1cccc(Cl)c1 | inactive |
| COc1cc2c(cc1OC)[C@@H](c1ccccc1)CN(C)CC2 | inactive |
| CCN(CC)CC(=O)Nc1c(C)cccc1C | inactive |
| O=C(NCCc1c[nH]c2ccccc12)c1cccnc1 | inactive |
| Cc1cccc(O)c1N | inactive |
